What is called inhibition is the change of the read-out against control, counted positive when it falls.

For one assay, the target named is Hexose transporter 1 (Plasmodium falciparum) (UniProt O97467). In words: ST_JUDE_LEISH: Cytotoxicity at 2uM final concentration against transgenic Leishmania Mexicana promastigotes LmPfHT that are glucose transport deficient and complemented with the Plasmodium falciparum hexose transporter. Activity is measured by DNA content using SYBR green in vitro. It counts as functional.
As to `COc1ccccc1C1CCN(CCN2CCC(NC(=O)c3ccc(-c4ccc(C#N)cc4)cc3)CC2)CC1`, the inhibition is 2.09%.

Take `O=C(c1ccco1)N1CCN(c2ccc([N+](=O)[O-])c(NC3CC3)c2)CC1`: the inhibition was determined as 0.13%.

As for `CCOc1ccc(Cc2c(C)nc3nc(N)nc(N)c3c2C)cc1`, the inhibition is 41.5%.

Turning to `CC(c1cccc(S(=O)(=O)NCc2cccc(C(F)(F)F)c2)c1)N1CCC(N2CCCCC2)CC1` (centres undefined), the inhibition was determined as 7.23%.

As for `CC(Oc1c(C2CCN(CCCCNC(=O)c3ccc(-c4ccc(C#N)cc4)cc3)CC2)ccc2c1CCCC2)C(N)=O` (centres undefined), the inhibition came to 1.22%.

Take `NC1CCN(Cc2cccc(-c3cccc(-c4nc5ccccc5[nH]4)c3)c2)C1` (centres undefined): the inhibition was 3.31%.

As to `O=C(Cn1c(SCc2cccc(F)c2F)cc(=O)c2ccccc21)N(CCN1CCCCC1)Cc1ccc(-c2ccc(C(F)(F)F)cc2)cc1`, the inhibition was -1.37%.

Consider `COc1ccc(Cl)cc1N1CCN(CCCNC(=O)c2ccc(-c3nc4cnccc4[nH]3)c(Br)c2)CC1`, for which the inhibition is -0.19%.

For `CN1CCN(CC(O)CNC(=O)Nc2ccc(Cl)cc2)CC1` (centres undefined), the inhibition worked out at 5.03%.

Take `COc1ccc2c(NN=Cc3ccccn3)ccnc2c1`: the inhibition stood at 11.8%.

Another assay addresses Glucose transporter (Leishmania mexicana) (UniProt O61059). Briefly: ST_JUDE_LEISH: Cytotoxicity at 2uM final concentration against transgenic Leishmania Mexicana promastigotes LmGT2 that are glucose transport deficient and complemented with the L. Mexicana glucose transporter 2. Activity is measured by DNA content using SYBR green in vitro. The class given is functional.
Turning to `O=C(c1cc(-c2ccccc2)n[nH]1)N1CCN(S(=O)(=O)c2ccc(Cl)s2)CC1`, the inhibition turned out to be 2.66%.

As to `Nc1ncc(-c2ccc3nccc(-c4ccncc4)c3c2)cc1S(=O)(=O)N1CCCCC1`, the inhibition worked out at 7.55%.

Consider `Cc1cc(F)ccc1Nc1nc(N(C)c2ccccc2)c2cccc(O)c2n1`, for which the inhibition was 1.82%.

As for `Cc1[nH]c(C)c(-c2ccc(OCc3cccc(C(F)(F)F)c3)nc2)c(=O)c1Br`, the inhibition was found to be 35%.

As to `CC(C)Nc1nc(NCCc2c[nH]cn2)nc(NCc2cccc3ccccc23)n1`, the inhibition is -2.34%.

On to `COc1cc2nc(NCC3CCN(C(=O)c4ccc(-c5ccc(C(=O)N(C)C)cc5C)cc4)CC3)nc(N)c2cc1OC`, for which the inhibition turned out to be 7.15%.

With `CC(=O)N(C)C1CCN(Cc2ccc(-c3ccc(-c4nc5cc(F)ccc5[nH]4)s3)cc2)C1` (centres undefined), the inhibition was determined as 6.2%.

Consider `O=C(Nc1ccc(N2CCNCC2)cc1)c1ccn2ncc(-c3cccc(Cl)c3)c2n1`, for which the inhibition was 54.3%.

With `CN(C)CCCn1cncc1-c1ccc2ncnc(Nc3ccc4c(cnn4Cc4ccccc4)c3)c2c1`, the inhibition amounted to 1.35%.

Consider `O=C1COC2(CN1C1CCN(Cc3ccc(O)c(Cl)c3)C1)c1ccccc1-c1ccccc12` (centres undefined), for which the inhibition came out at 5.67%.

For the compound `COC(=O)c1ccc(CC(C)NCC(O)c2ccc(C(O)CNC(C)Cc3ccc(C(=O)OC)cc3)cc2)cc1` (centres undefined), the inhibition came to 0.96%.

In the case of `N=C(NC1CC1)c1ccc2[nH]c(CCCCCc3nc4cc(C(=N)NC5CC5)ccc4[nH]3)nc2c1`, the inhibition worked out at 1.61%.

As to `COc1ccc(CNC(=O)c2cnc3c(O)cccc3c2Nc2cccc(NC(=O)c3ccc(Cl)c([N+](=O)[O-])c3)c2)cc1`, the inhibition was found to be 4.02%.

Take `O=C(NCc1ccccn1)C(c1cc2ccccc2o1)N1CCN(C(c2ccccc2)c2ccccc2)CC1` (centres undefined): the inhibition is 2.55%.

`COc1ccc2nccc([C@@H](O)CN3CCC(NCc4cc5cccc(OCc6ccccc6)c5[nH]4)CC3)c2c1`: the inhibition came to 2.01%.

As to `CN(CCN)Cc1cccc(-c2cccc(-c3nc4cc(F)ccc4[nH]3)c2)c1`, the inhibition is -1.76%.

`CN(C)C(CNC(=O)c1cc(-c2ccncc2)c(-c2ccc(NC(=O)Nc3ccccc3)cc2)o1)c1ccccc1` (centres undefined): the inhibition was -0.82%.

As to `COc1cccc(-c2ccc(C(=O)NCC3CCCN(Cc4cccc(C(F)(F)F)c4)C3)s2)c1` (centres undefined), the inhibition was 5.79%.

Turning to `C(=C(c1cccs1)c1cccs1)c1ccc(CNC2CCN(Cc3ccccc3)CC2)cc1`, the inhibition came to 5.77%.

Regarding `CCCCCCn1c(Sc2ccc(C#N)c([N+](=O)[O-])c2)nnc1-c1ccccc1`, the inhibition was determined as 6.76%.

On to `CN(C)c1ccc2c(c1)Sc1cc(N(C)C)ccc1N2C(=O)CCCC(=O)O`, for which the inhibition is -0.96%.

In the case of `CC(C)(C)c1ccc(OCCCON2C(=N)N=C(N)NC2(C)C)c(C(C)(C)C)c1`, the inhibition was 1.14%.

On to `Cc1cccc(CNc2nccc3[nH]c4ccccc4c23)c1`, for which the inhibition worked out at 1.28%.

For `c1cc(CN2CCN(CCN3CCOCC3)CC2)cc(-c2csc(-c3nc4ccccc4[nH]3)c2)c1`, the inhibition came to 4.63%.

For `O=C(NCCCCN1CCC(c2ccc3c(c2OCCOCCO)CCCC3)CC1)c1ccc(-c2ccc(C(F)(F)F)cc2)cc1`, the inhibition turned out to be 0.76%.

`COc1ccc(C=NNc2cc(C)nc3ccc(OC)cc23)c(OC)c1`: the inhibition stood at 2.56%.

Regarding `CC12CC3CC(C)(C1)CC(Nc1nc(N4CCOCC4)nc4ccccc14)(C3)C2`, the inhibition is -0.7%.

With `C=CC[C@H](NC(=O)c1ccc(NS(=O)(=O)c2ccc3nc(N)[nH]c(=O)c3c2)cc1)C(=O)OCCCC`, the inhibition stood at 1.67%.

On to `N#Cc1cccc(C(=O)Nc2cccc(-c3ccc(CN4CCC(O)CC4)cc3)c2)c1`, for which the inhibition came to 0.83%.

(Values after ChEMBL document CHEMBL3433997, “St. Jude Leishmania screening dataset” (2016).)
